An excerpt weighted towards active compounds, which were near 5.5% of everything screened.
MBNL1-CUG inh: inhibitors of human MBNL1 binding to CUG repeat RNA; Q9NR56; TR-FRET MBNL1-His/biotin-(CUG)12 binding, 665/545 ratio; Potency, µM (titrated, usually from 57.5 µM), for inactives: at the top dose activity change, negative = inhibition, usual class: inhibitors; 280,000 tested, 0.036% active; AID 2675; active = well fitted inhibition curve with a large enough effect in the signal ratio, with a control signal flat, not every such curve was filed as active; inconclusive = small, poorly fitted or top-dose-only effect, or effect the other way, or a change in a side signal; inactive = no such curve, though single readings can be large or run the other way; the % refers to the signal ratio; also: potency is read from the fitted curve at half-maximal effect; % is scaled to controls: 0 for no effect and ±100 for the full control effect
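Compounds (final 92 nM to 58 uM) are added to His-tagged MBNL1 and biotin-(CUG)12, then terbium anti-His antibody and streptavidin-XL665 (5 nM final). After 60 min at room temperature, the 665/545 nm ratio is read.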
Six1-Eya2 inh: blocks human Six1 binding to Eya2. Q15475+O00167. AID 651725. activity change, % (concentration not given with the values). 360,000 tested, 0.56% active. AlphaScreen GST-Six1/His-Eya2 binding, biochemical; hits give low values; in the data active = activity change below about -65%; inconclusive = mostly about -30% to -63%; also: % is scaled to controls: 0 for no effect and ±100 for the full control effect
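AlphaScreen luminescence read after one hour at 37 °C in darkness. Pin-transferred compounds met GST-Six1 and His-Eya2 protein (5X stock 250 nM/500 nM) plus glutathione donor and Ni-chelate acceptor beads (5X, 50 ug/mL).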
CtBP-E1A blk: CtBP/E1A binding inhibition. AlphaScreen GST-E1A/His-CtBP binding, 1536-well; hits give low values. activity change, % (test concentration not listed). 340,000 tested, 0.49% active. AID 651724; in the data active = activity change below about -65%; inconclusive = mostly about -30% to -63%; also: % is scaled to controls: 0 for no effect and ±100 for the full control effect
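AlphaScreen with 125 nM GST-E1A and 125 nM His-CtBP (5X stocks) in Tris pH 8.0, 300 mM NaCl, BSA, Tween 20, TCEP. Compounds preincubated 2 h at 37 deg C, then glutathione donor/nickel acceptor beads added for 1 h at 37 deg C in dark.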
VP16 counter: Gal4-VP16 reporter inhibition counter-screen; Drosophila S2 Gal4-VP16 UAS-luciferase, luminescence, 20 h; Potency, µM (series often up to 53.6 µM), without a hit: at the top dose activity, negative = inhibition, hits mostly inhibitors; 310,000 tested, 3.5% active;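 also: Gal4-VP16 expression switched on by copper sulfate through the metallothionein promoter; potency is read from the fitted curve at half-maximal effect; % is scaled to controls: 0 for no effect and ±100 for the full control effect; nearly all actives have a fitted effect of over 50% in size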
CBFb RUNX1 block: inhibitors of human CBF-beta and RUNX1 interaction; Q01196+Q13951; 230,000 tested, under 10 active; Potency, µM (titrated, usually from 59.8 µM), inactives show at the highest dose activity, negative = inhibition, most hits filed as inhibitors; AID 1477; AlphaScreen CBFb-His/RUNX1-biotin binding, biochemical; also: % of control where 0% means no effect
Target sequence (Q01196 whole entry, looked up): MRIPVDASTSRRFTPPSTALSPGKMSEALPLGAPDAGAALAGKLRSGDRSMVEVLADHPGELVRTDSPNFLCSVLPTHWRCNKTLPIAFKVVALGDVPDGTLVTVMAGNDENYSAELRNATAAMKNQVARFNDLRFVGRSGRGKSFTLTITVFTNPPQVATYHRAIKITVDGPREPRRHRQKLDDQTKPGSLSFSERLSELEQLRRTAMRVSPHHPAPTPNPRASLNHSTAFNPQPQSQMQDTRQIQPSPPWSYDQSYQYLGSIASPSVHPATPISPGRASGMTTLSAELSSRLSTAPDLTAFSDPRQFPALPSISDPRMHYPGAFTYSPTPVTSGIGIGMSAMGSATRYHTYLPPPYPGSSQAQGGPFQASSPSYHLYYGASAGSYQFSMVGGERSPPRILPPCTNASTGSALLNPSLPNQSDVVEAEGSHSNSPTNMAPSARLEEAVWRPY
Target sequence (Q13951 whole entry, looked up): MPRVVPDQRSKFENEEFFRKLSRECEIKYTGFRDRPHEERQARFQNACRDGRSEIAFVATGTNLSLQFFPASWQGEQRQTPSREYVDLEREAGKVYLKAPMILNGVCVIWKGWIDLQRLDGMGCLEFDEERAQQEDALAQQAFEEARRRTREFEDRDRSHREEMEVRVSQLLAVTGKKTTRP
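Compounds were screened at multiple concentrations against a preformed CBF-beta(His)/RUNX1(biotin) complex (30 nM of each) for 15 min at room temperature, followed by 90 min with nickel and streptavidin beads and AlphaScreen reading.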
RORg inh: blocks mouse ROR gamma transcriptional activity; Potency, µM (highest dose often 53.6 µM), without a hit: at the highest dose activity change, negative = inhibition, actives largely listed as inhibitors; P51450; 310,000 tested, 5.4% active; Drosophila S2 Gal4-RORgamma UAS-luciferase reporter, 20 h; also: potency is read from the fitted curve at half-maximal effect; % is scaled to controls: 0 for no effect and ±100 for the full control effect; nearly all actives have a fitted effect of over 60% in size
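Drosophila Schneider cells stably carrying a metallothionein-driven Gal4 DBD–ROR gamma fusion and a UAS-Photinus luciferase reporter were exposed to compound for 1 hr, then induced with copper sulfate (700 uM final) for 20 hr at ambient temperature before luminescence reading.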
The depositor's hits bear a star. Unless noted, calls follow the shape of the dose curve; as a rule, active = well fitted curve in the direction sought with a large enough effect; inconclusive = small, poorly fitted or top-dose-only effect, or another doubt; inactive = no such curve, though single readings can be large; an effect the other way counts as inactive or inconclusive.

For Cc1ccc(Cl)cc1NC(=O)c1ccccc1OCC(=O)Nc1ccc(Cl)cc1 the results were MBNL1-CUG inh -2%, Six1-Eya2 inh 4, VP16 counter 11µM*, CBFb RUNX1 block -6% and RORg inh inconclusive.
Screening C=CCn1c(-c2csc3ccccc23)n[nH]c1=S returned MBNL1-CUG inh 1%, Six1-Eya2 inh 0, CtBP-E1A blk -2, VP16 counter 6.3µM*, CBFb RUNX1 block -2% and RORg inh 3.5µM*.
Screening COP(=O)(OC)OC(C(=O)c1ccccc1)c1ccc(Cl)cc1 (configuration not stated) returned Six1-Eya2 inh 7 and CtBP-E1A blk -19.
`CC1CC1C(=O)Nc1nc2ccc(S(C)(=O)=O)cc2s1` (configuration not stated) gave MBNL1-CUG inh -1%, Six1-Eya2 inh -3, CtBP-E1A blk -12, VP16 counter -17% and RORg inh 42%.
CCCCCCCC[N+](CCCCCCCC)(CCCCCCCC)CCCCCCCC was read as VP16 counter 2µM*, CBFb RUNX1 block inconclusive and RORg inh 4.5µM*.
For Cc1ccc(CN2C(=O)C(F)(F)Oc3ccc(C)cc32)cc1 the results were Six1-Eya2 inh 18 and CtBP-E1A blk 29.
For CC(=O)c1cc2ccc(O)cc2oc1=O the results were MBNL1-CUG inh inconclusive, Six1-Eya2 inh 7, CtBP-E1A blk -4, VP16 counter -6%, CBFb RUNX1 block 0% and RORg inh 3%.
Cc1nnc(NC(=O)CSc2nnc(CC(=O)Nc3ccccc3C)n2C)s1 was read as MBNL1-CUG inh -1%, Six1-Eya2 inh -4, CtBP-E1A blk -1, VP16 counter 0% and RORg inh 6%.
Screening Cc1c(Cl)cccc1NC(=S)NCc1ccccc1 returned Six1-Eya2 inh -5 and CtBP-E1A blk -2.
Screening COCCNC(=S)NCc1cccs1 returned MBNL1-CUG inh 0%, Six1-Eya2 inh 2, CtBP-E1A blk 0, VP16 counter 5%, CBFb RUNX1 block 15% and RORg inh -33%.
Screening O=C(N/N=C/c1ccc2c(c1)OCO2)c1ccc2c(c1)OCCO2 returned MBNL1-CUG inh inconclusive, Six1-Eya2 inh -17, CtBP-E1A blk -14, VP16 counter inconclusive, CBFb RUNX1 block -1% and RORg inh -31%.
CSc1ccc(/C=C/C(=O)c2ccc(O)cc2)cc1 was read as MBNL1-CUG inh 0%, Six1-Eya2 inh 4, CtBP-E1A blk -13, VP16 counter 1.1µM*, CBFb RUNX1 block 2% and RORg inh 0.5µM*.
COc1ccc(-c2n[nH]c(=S)n2-c2ccc(Br)cc2)cc1OC was read as MBNL1-CUG inh 12%, Six1-Eya2 inh -4, CtBP-E1A blk 2, VP16 counter inconclusive and RORg inh 20µM*.
`O=S(=O)(NCC1CCCO1)c1ccc(-c2ccc(S(=O)(=O)NCC3CCCO3)cc2)cc1` (configuration not stated) gave MBNL1-CUG inh -1%, Six1-Eya2 inh 5, CtBP-E1A blk 8, VP16 counter 5.6µM*, CBFb RUNX1 block 1% and RORg inh 4.5µM*.
For CNC(=O)c1[nH]cnc1C(=O)N[C@@H](Cc1ccccc1)C(=O)OCc1ccccc1 the results were MBNL1-CUG inh 1%, Six1-Eya2 inh -6, VP16 counter inconclusive, CBFb RUNX1 block 4% and RORg inh 18µM*.
Cc1ccc2nc(Nc3nc(-c4ccccc4)cc(=O)[nH]3)nc(C)c2c1 was read as MBNL1-CUG inh -15%, Six1-Eya2 inh 3, CtBP-E1A blk -3, VP16 counter 13µM*, CBFb RUNX1 block 3% and RORg inh inconclusive.
For COc1ccc(Nc2cc3n(c(=O)n2)CCc2cc(OC)c(OC)cc2-3)c(C)c1 the results were MBNL1-CUG inh 1%, Six1-Eya2 inh inconclusive, VP16 counter -3% and RORg inh 8%.

From PubChem BioAssay
